Measured values published in PubChem BioAssay (NCI).
Several values for one entry are separate records, joined by “and”; a condition that tells them apart may be missing. Identical values can stand only once. Compounds without any hit were thinned out: in the full panel of roughly 83,000, 20% have a hit.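 48-hour exposure, single concentration, 96-well plates; percent growth endpoint where 0 means no net growth. Active: below 10.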 Activity calls are given as the source filed them.

Each molecule was assayed on MDA-MB-468 breast (assay: NCI-60 one-dose screen, 48 h (100 = growth as untreated, 0 = no growth, -100 = all killed)). Settings: 10 µM unless noted.

SMILES	growth
Cn1c(-c2ccc(Br)cc2)c(O)c(=O)c2c(F)cccc21	39.7% (inactive)
Cc1ccc(C2=Nn3c(nnc3-c3ccccc3)SC2)cc1	25.1% (inactive)
N/C(=N\c1nc2c(Cl)cccc2s1)C(Cl)(Cl)Cl	22.6% (inactive)
NC1=C(C/C(N)=N\O)C(c2ccccc2Cl)c2c(ccc3ccccc23)O1 (stereo not given)	61.6% (inactive)
COc1cc(C(=O)c2cc(C(C)=O)c3c(C)cccn23)cc(OC)c1OC	81.8% (inactive)
CCNC(=O)Oc1ccc(/C(=C(\C)c2ccc(Cl)cc2)c2ccc(OCCN(CC)CC)cc2)cc1	67.5% (inactive)
COc1ccccc1C1=C(Br)C(=O)c2nc(C)ccc2C1=O	107% (inactive)
N[C@@H]1CCN(C(=O)c2cc3cc(Cl)c(F)c(F)c3[nH]2)C1	81.6% (inactive)
Clc1ccc(-c2cn3cc(Cc4ccc(Cl)c(Cl)c4)sc3n2)cc1	80.5% (inactive)
COc1ccc(-c2cc(-c3ccc(Cl)cc3)c(C#N)c(=O)n2CCCCC(=O)NO)cc1	72.6% (inactive)
CS(=O)(=O)Nc1cccc(C(=O)NCc2ccc(N3CCOCC3)cc2)c1	93% (inactive)
O=[N+]([O-])c1ccccc1Sc1ccccc1[N+](=O)[O-]	92.1% (inactive)
CC[C@@](C)(NC(=O)[C@H](C)NC(=O)CCNC(=O)C(C)(C)NC(=O)[C@H](C)NC(=O)[C@@H]1CCCN1C(=O)[C@@](C)(CC)NC(=O)[C@H](Cc1ccccc1)NC(=O)C1CCCN1C(=O)C(C)(C)NC(=O)C1CCCN1C(=O)C(C)(C)NC(C)=O)C(=O)NCCC(=O)N[C@@H](CC(C)C)C(=O)NC(C)(C)C(=O)NCCC(=O)N[C@@H](CC(C)C)C(=O)NC(C)(C)C(=O)NC(C)(C)C(=O)N[C@@H](CC(C)C)C(=O)NCCC(=O)NCO (stereo not given in full)	-91.9% (active)
Clc1ccc2oc3c(OCCCn4ccnc4)c4ccccc4nc3c2c1	66.5% (inactive)
CCN(CC)C(=O)c1cccnc1	109% (inactive)
CN(C)C(CNc1oc(-c2cccc3ccccc23)nc1C#N)c1ccco1 (stereo not given)	97% (inactive)
COc1cccc(-c2nc3sccn3c2-c2ccnc(NCCNS(=O)(=O)c3ccc(F)cc3)c2)c1	19.2% (inactive)
COc1ccc(NC(N)=NCCCOc2ccc(F)cc2)cc1	66.2% (inactive)
COc1ccc(C(=O)/C=C/c2cn(-c3ccccc3)nc2-c2cccc(Nc3ccnc4cc(Cl)ccc34)c2)cc1	75.7% (inactive)
C[C@]12CCc3nc(Nc4cccc(O)c4)sc3C1=CC[C@@H]1[C@@H]2CC[C@]2(C)/C(=N\NC(N)=S)CC[C@@H]12	-32.7% (active)

SMILES	growth
COc1ccc(/C=C(\C#N)c2cc(OC)c3c(c2)OCO3)cc1	-4.06% (active)
O=C1/C(=C\c2coc3ccccc3c2=O)c2ccccc2N1c1c(Cl)cccc1Cl	44.9% (inactive)
Cc1ccc2c(n1)C(=O)c1[nH]c3ccccc3c1C2=O	-15.8% (active)
CN(C)c1ccc(/C=N/Nc2nc(N/N=C/c3ccc(N(C)C)cc3)nc(N3CCOCC3)n2)cc1	97.8% (inactive)
O=S(=O)(NCCNc1cc(-c2cn(-c3ccccc3)nc2-c2cccc(O)c2)ccn1)c1ccc(Cl)cc1	-24.6% (active)
Nc1nc(-c2ccc(Cl)cc2)cc(-c2cc3ccccc3oc2=O)n1	94% (inactive)
Cc1nc(NN)c([N+](=O)[O-])c(NN)n1	122% (inactive)
COC(=O)[C@]1(C)CCC[C@]2(C)[C@H]3C[C@@H]4[C@H]5[C@@H]6CC/C(=N\OCC/C(N)=N/O)[C@H]5[C@@]3(CC[C@H]21)CC4(C(C)C)O6	64.1% (inactive)
O=S(=O)(Nc1ccccc1)C1CCCCC1	110% (inactive) and 107% (inactive)
Cc1ccc(Cc2ccc(C)cc2)cc1	96.8% (inactive)
Cc1cc2nc3c4cc(C=O)ccc4n(CCN(C)C)c3nc2cc1C	-5.88% (active)
O=C(NC[C@H](O)CN1CCc2ccccc2C1)c1cc(NC2COC2)ncn1	115% (inactive)
COc1ccc(S(=O)(=O)N(C)c2oc(-c3ccc(Cl)cc3)nc2C#N)cc1	32.1% (inactive)
O=C1C=CC(=O)C2=C1CCCC2	61.5% (inactive)
CCCC(=O)NC(c1cccnc1)c1cc(C(C)(C)C)c2cccnc2c1O (stereo not given)	-20.4% (active)
CS(=O)CC1=NC(=N)N=C1CS(C)=O (stereo not given)	88.5% (inactive)
COc1ccc(Cc2cnc(NC(=O)c3cc(C)oc3C)s2)cc1	14.8% (inactive)
O=C1CCc2c(sc3[nH]c(=S)n(Cc4ccccc4)c(=O)c23)C1	-3.67% (active)
C#C[C@]1(O)CC[C@H]2[C@@H]3CC=C4c5sc(Nc6cc(Cl)ccc6OC)nc5CC[C@]4(C)[C@H]3CC[C@@]21C	4.64% (active)
NS(=O)(=O)c1ccc(CCn2c(SCC(=O)c3ccc(Cl)cc3)nc3ccccc3c2=O)cc1	105% (inactive)
